Compound activity: PubChem BioAssay, several laboratories
Fh CTSL1 inh: cathepsin L1 inhibition, PFM18AAP counter-screen; inhibition, % at 5.96 µM; AID 1906; recombinant F. hepatica cathepsin L1, Z-Leu-Arg-MCA fluorescence; 300,000 tested, 0.49% active;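 active = inhibition above the mean of all tested compounds plus 3 SD, set per screening campaign, cut at about 17% in these data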
hiPSC survival: enhancers of human iPSC single-cell survival; hiPSC single-cell survival, ATPlite luminescence; 100% = ROCK inhibitor wells, 0% = DMSO; survival enhancement, % at 20 µM; 360,000 tested, 0.044% active; AID 602274; in the data active = survival enhancement above about 18%;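 also: cells exposed to compounds for 16 hours before the ATP read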
Yeast superoxide: yeast age-related superoxide inhibition as caloric restriction mimetic. AID 2690. S. cerevisiae aged cells, superoxide DHE fluorescence; active compounds read low. 330,000 tested, 0.18% active. superoxide response (% of plate mean), % at 10 µM;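 active = superoxide response under a set limit, about three screen SD below normal, cut at about 65% in these data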;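 also: yeast aged for seven days with compound at 30 °C before DHE staining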
V-ATPase pH: alters yeast V-ATPase proton transport; response, % at 10 µM; 350,000 tested, 0.37% active; AID 504577; S. cerevisiae, pHLuorin cytosolic pH fluorescence; in the data active = response mostly above about 7.3%, no sharp cut-off; inactive = mostly below about 5.4%; also: actives read high
VATPase regulator: yeast V-ATPase proton transport regulation; response, % at 10 µM; S. cerevisiae pHLuorin cytosolic pH; 980 tested, 2% active; shares compounds with V-ATPase pH; AID 602197; in the data active = response above about 24%
Each line names hits and unclear results; the compound was inactive in the other large screens (follow-up assays come after a bar, where shown). Most compounds without a hit are left out; they make up all but 1% or so of the library.

O=C(O)c1cc(S(=O)(=O)NC(Cc2c[nH]c3ccccc23)C(=O)O)ccc1Cl (stereo not given)	none
Cc1cc(-c2ccccc2)nc(N(C)NC(=O)c2ccc(Cl)cc2)c1S(C)(=O)=O	V-ATPase pH 17.7 | VATPase regulator inactive
COc1cc2ccccc2cc1C(=O)Nc1ccc2oc(=O)ccc2c1	none
COc1ccccc1C(CC(=O)N1CCCC1)c1ccc2c(c1)OCO2 (stereo not given)	V-ATPase pH 6.8 | VATPase regulator inactive
N#CCCN(Cc1cccnc1)S(=O)(=O)c1ccc(S(=O)(=O)NC2CCCCC2)cc1	V-ATPase pH 8.6 | VATPase regulator inactive
NS(=O)(=O)c1ccc(NN=C2CCN(Cc3ccccc3)CC2)c([N+](=O)[O-])c1	V-ATPase pH 16.1 | VATPase regulator inactive
CCOc1ccc(N/C(SC)=C(/C#N)C(N)=O)cc1	none
O=C(O)C1CCC1C(=O)Nc1nc(-c2ccc(Cl)s2)cs1 (stereo not given)	V-ATPase pH 12.4 | VATPase regulator inactive
CCCCN1C(=O)C(CC(=O)NCCCN(C)C)CC(C(=O)N(C)C)=C1C (stereo not given)	none (no result: Fh CTSL1 inh, Yeast superoxide)
CSc1ccc(CNC(=O)C2(C)CCCN(C(C)=O)C2)cc1 (stereo not given)	none (no result: Fh CTSL1 inh, Yeast superoxide, V-ATPase pH)
Cc1[nH]c2ccccc2c1CCNC(=O)c1ccc2nccnc2c1	none
CCn1cc(C(=O)NCc2ccco2)c(=O)c2ccc(C)nc21	V-ATPase pH 6.7 | VATPase regulator inactive
CC(C)CN(C(=O)CCC1CCCCC1)c1c(N)n(CC(C)C)c(=O)[nH]c1=O	none (no result: Fh CTSL1 inh, Yeast superoxide)
O=C(CSc1nc2ccccc2c(=O)n1NC(=O)Cc1ccccc1)NCc1ccccc1	V-ATPase pH 14.6 | VATPase regulator inactive
CC1=C(C(=O)Nc2cc(C(=O)NCc3ccccc3)ccc2C)SCCO1	V-ATPase pH 55.3 (no result: Fh CTSL1 inh, Yeast superoxide) | VATPase regulator inactive
COc1ccc(C2NCCc3c2[nH]c2ccccc32)cc1CSc1nc2ccccc2s1 (stereo not given)	none
NS(=O)(=O)c1ccc(CCNS(=O)(=O)c2ccc3c(c2)NC(=O)CO3)cc1	V-ATPase pH 9.4 | VATPase regulator inactive
CCN(C(=O)COC(=O)c1cc(-c2ccccc2)nc2ccc(Br)cc12)C1CCS(=O)(=O)C1 (stereo not given)	V-ATPase pH 10.0 | VATPase regulator inactive
COc1ccc(CN(C)Cc2ccccc2)c(OC)c1OC	none
Cc1nn(CC2CC2)c(=O)n1-c1ccc(Cl)cc1	none | VATPase regulator inactive
CCCn1c2ccccc2c2cnn(CC(=O)NCCCN3CCCC(C)C3)c(=O)c21 (stereo not given)	none
Cc1c2cnccc2c(C)c2c1oc1ccccc12	none (no result: Fh CTSL1 inh, Yeast superoxide)
Cc1cc(N2CCN(c3ccccn3)CC2)n2nc(C)nc2n1	V-ATPase pH 8.4 | VATPase regulator inactive
Cc1ccc(NC(=O)c2ccccc2CCc2ccccc2)c(C)c1	none
N#C/C(=C\c1ccco1)C(=O)Nc1ccc(S(N)(=O)=O)cc1	V-ATPase pH 8.6 | VATPase regulator inactive
FC(F)(F)c1cc(-c2ccco2)nc(NCc2cccnc2)n1	none
COC1(NC(=O)c2ccccc2)C(C)=CC(=O)C=C1C	none
CC(=O)NC(CC(=O)OCC(=O)c1c(N)n(C)c(=O)n(C)c1=O)c1ccccc1 (stereo not given)	V-ATPase pH 11.4 | VATPase regulator inactive
CNCc1cc(Cl)cc(OC)c1OC(C)C	V-ATPase pH 7.7 (no result: Fh CTSL1 inh, Yeast superoxide) | VATPase regulator inactive
Cc1ccc(NC(=O)COc2cccnc2[N+](=O)[O-])cc1S(=O)(=O)N1CCCCC1	V-ATPase pH 56.6 | VATPase regulator inactive
CCCCn1c(=O)[nH]c(=O)c2c1nc(-c1ccc(C)c([N+](=O)[O-])c1)n2CC	V-ATPase pH 9.9 | VATPase regulator inactive
CCCC(=O)N1CCN(c2ccc(NC(=O)c3cccs3)cc2)CC1	none
Cc1ccc(C(=O)Nc2ccccc2)cc1S(=O)(=O)N1CCN(C)CC1	none
CCOC(=O)c1c(C)nc2ccccc2c1C	none | VATPase regulator inactive
CCOc1cc2[nH]c(=S)n(C3CC3)c(=O)c2cc1OCC	V-ATPase pH 11.7 | VATPase regulator inactive
COCCn1c(SCC(=O)OC(C)C)nnc1-c1ccccc1	V-ATPase pH 9.9 | VATPase regulator inactive
CC(=O)Oc1c(Cl)cc(N(C(C)=O)S(=O)(=O)c2ccccc2)c2ccccc12	none
Cc1cccc(NC(=O)c2ccccc2OCC(=O)N2CCOCC2)c1C	none
CCOc1ccc(C(=O)N2CCCC2)cc1	none
N#C/C(=C/c1ccc(-c2ccc(S(N)(=O)=O)cc2)o1)C(=O)Nc1ccccc1	none
CCCS(=O)(=O)NC(=O)C1(C)CCCN(C(=O)c2cc3ccccc3s2)C1 (stereo not given)	none (no result: Fh CTSL1 inh, Yeast superoxide, V-ATPase pH)
